We go through eight compounds from PubChem BioAssay (NCI).

Among the test systems are NCI-H23 lung; NCI-H226 lung; NCI-H322M lung; HOP-62 NSCLC; NCI-H460 lung; HOP-92 NSCLC; NCI-H522 lung; A549/ATCC NSCLC; 786-0 renal; COLO 205 colon; DU-145 prostate; K-562 leukemia; MALME-3M melanoma; MDA-MB-231 breast; RXF 393 renal; SF-268 CNS; SF-295 CNS; SF-539 CNS; UACC-257 melanoma; M14 melanoma.
What all share (assay): NCI-60 one-dose screen, 48 h (100 = growth as untreated, 0 = no growth, -100 = all killed)
Common to all, as to conditions: 10 µM unless noted

The panel holds about 83,000 compounds, 20% with a hit somewhere; the sample as a whole holds those more often.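 The test compound was applied at a single concentration to cells in 96-well plates for 48 hours, and percent growth was recorded.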 A number with no mark means an inactive call. Activity calls are given as the source filed them. The calls were made as follows: active = growth percent below 10; inactive = the rest.

For `CN1CCN(CC#CCOC(=O)CNC(=O)[C@]23CCC(C)(C)C[C@H]2C2=CC[C@@H]4[C@@]5(C)CC[C@H](O)C(C)(C)[C@@H]5CC[C@@]4(C)[C@]2(C)CC3)CC1`, the growth was 94.2% with NCI-H23 lung; 93.5% in the assay on NCI-H226 lung; 94.2% with NCI-H322M lung; 90.4% in the assay with HOP-62 NSCLC; 96.4% with NCI-H460 lung; 88.7% in the assay with HOP-92 NSCLC. In addition, the growth in the assay with NCI-H522 lung was 87.8%; in the assay with A549/ATCC NSCLC it was 79.2%; with 786-0 renal, 80.3%; in the assay with COLO 205 colon it was 85.4%; in the assay with DU-145 prostate it was 96.7%; in the assay with K-562 leukemia it was 70.1%. The growth in the assay with MALME-3M melanoma is 92.5%; with MDA-MB-231 breast, 95.5%; in the assay with RXF 393 renal, 78.1%; in the assay on SF-268 CNS, 88%; in the assay on SF-295 CNS, 96.9%; with SF-539 CNS, 83.5%. Also, the growth is 95.1% in the assay on UACC-257 melanoma and 96.8% in the assay with M14 melanoma.

On to `COc1cc2nc3c(=O)n(CCN(C)C)cnn3c(=O)c2cc1OC`, for which the growth is 95.9% with NCI-H23 lung; 103% with NCI-H226 lung; 95.2% with NCI-H322M lung; 101% with HOP-62 NSCLC; 105% with NCI-H460 lung; 100% in the assay on HOP-92 NSCLC. The growth is 89% in the assay with NCI-H522 lung; 105% in the assay on A549/ATCC NSCLC; 105% in the assay with 786-0 renal; 102% in the assay with COLO 205 colon; 108% in the assay with DU-145 prostate; 125% in the assay on K-562 leukemia. The growth with MALME-3M melanoma is 99.4%; with MDA-MB-231 breast, 116%; in the assay on RXF 393 renal, 108%; in the assay with SF-268 CNS, 101%; with SF-295 CNS, 99.5%; in the assay on SF-539 CNS it was 97.7%. In addition, the figures for the growth with UACC-257 melanoma and in the assay on M14 melanoma were 107% and 95.5%, respectively.

`COc1ccc(/C=C/C(=O)c2ccc(NC(=O)CSc3nnc(-c4ccc(OC)c(OC)c4)n3-c3ccccc3)cc2)cc1`: the growth in the assay with NCI-H23 lung was 21.3%; in the assay with NCI-H226 lung, 80.7%; in the assay with NCI-H322M lung, 99.1%; in the assay on HOP-62 NSCLC it was 48.5%; with NCI-H460 lung it was 91.3%; in the assay on HOP-92 NSCLC, 52.7%. The growth in the assay with NCI-H522 lung is -60.9% (active); in the assay on A549/ATCC NSCLC, 80%; in the assay with 786-0 renal, -67% (active); with COLO 205 colon, 26.7%; with DU-145 prostate it was 40.8%; in the assay on K-562 leukemia, 8.42% (active). For the same compound, the growth in the assay on MALME-3M melanoma is -75% (active); with MDA-MB-231 breast, 1.36% (active); in the assay with RXF 393 renal it was 94.4%; with SF-268 CNS, 80.6%; in the assay with SF-295 CNS, 91.4%; in the assay on SF-539 CNS it was 87.5%. Also, the growth was 90% in the assay with UACC-257 melanoma and 36.2% in the assay on M14 melanoma.

With `C[C@H]1[C@H](C)CC[C@]2(C(=O)OCCOCCOCC[P+](c3ccccc3)(c3ccccc3)c3ccccc3)CC[C@]3(C)C(=CC[C@@H]4[C@@]5(C)CC[C@H](OC(=O)C(Cl)Cl)C(C)(C)[C@@H]5CC[C@]43C)[C@H]12`, the growth in the assay with NCI-H23 lung is 5.49% (active); in the assay with NCI-H226 lung, 15%; with NCI-H322M lung it was 27.8%; with HOP-62 NSCLC it was 25.3%; in the assay on NCI-H460 lung it was 6.27% (active); in the assay on HOP-92 NSCLC, -26.6% (active). The growth was -15.3% (active) in the assay on NCI-H522 lung; 11.2% in the assay with A549/ATCC NSCLC; -38.3% (active) in the assay with 786-0 renal; -7.06% (active) in the assay with COLO 205 colon; 26% with DU-145 prostate; 0.14% (active) in the assay on K-562 leukemia. The growth with MALME-3M melanoma is -78.5% (active); in the assay on MDA-MB-231 breast, -0.496% (active); in the assay on RXF 393 renal, -29.5% (active); with SF-268 CNS, 25.9%; in the assay on SF-295 CNS, -34.8% (active); with SF-539 CNS, 9.4% (active). Besides, the growth with UACC-257 melanoma was -13.6% (active); with M14 melanoma, 8.99% (active).

Regarding `C#C[C@@]1(O)[C@@H](CO)O[C@@H](n2cc(Cl)c3c(N)ncnc32)[C@@H]1O`, the growth with NCI-H23 lung is 0.604% (active); in the assay with NCI-H226 lung it was 1.13% (active); with NCI-H322M lung, -3.01% (active); with HOP-62 NSCLC it was -4.82% (active); in the assay with NCI-H460 lung it was -19.1% (active); in the assay on HOP-92 NSCLC it was -27.1% (active). In addition, the growth with NCI-H522 lung was -29% (active); in the assay on A549/ATCC NSCLC, -31.1% (active); in the assay with 786-0 renal, -58.8% (active); with COLO 205 colon, -39.4% (active); in the assay with DU-145 prostate, 4.44% (active); with K-562 leukemia, 4.99% (active). Besides, the growth in the assay with MALME-3M melanoma was -19.5% (active); with MDA-MB-231 breast, -6.34% (active); in the assay with RXF 393 renal, -33.4% (active); with SF-268 CNS, 15.3%; in the assay on SF-295 CNS it was -26.8% (active); in the assay on SF-539 CNS, -54.3% (active). Also, the results for the growth in the assay on UACC-257 melanoma and in the assay with M14 melanoma were 40.9% and -25.8% (active), respectively.

For the compound `CC[C@H](Nc1ncnc2nc[nH]c12)c1nc2cccc(CC(=O)c3ccc(C(=O)NO)cc3)c2c(=O)n1-c1ccccc1`, the growth in the assay on NCI-H23 lung is 94.1%; in the assay on NCI-H226 lung, 84.9%; with NCI-H322M lung it was 90.4%; in the assay with HOP-62 NSCLC it was 83.2%; with NCI-H460 lung it was 89.9%; in the assay on HOP-92 NSCLC, 72.6%. Further, the growth is 51.4% in the assay with NCI-H522 lung; 88.4% with A549/ATCC NSCLC; 98.9% with 786-0 renal; 95.4% with COLO 205 colon; 101% with DU-145 prostate; 85.9% in the assay with K-562 leukemia. Further, the growth with MALME-3M melanoma is 56.2%; in the assay with MDA-MB-231 breast, 99.9%; in the assay with RXF 393 renal it was 83.5%; in the assay on SF-268 CNS, 83%; with SF-295 CNS, 97.9%; in the assay on SF-539 CNS, 78.5%. In addition, the growth was 53.5% in the assay with UACC-257 melanoma and 92.5% in the assay with M14 melanoma.

On to `COc1ccc(NC(=O)c2sc3nc(C)c(C(C)=O)cc3c2N)cc1`, for which the growth in the assay with NCI-H23 lung was 98.1%; in the assay on NCI-H226 lung, 95.9%; in the assay on NCI-H322M lung, 95.5%; in the assay with HOP-62 NSCLC, 99.1%; with NCI-H460 lung, 96%; in the assay with HOP-92 NSCLC it was 94.6%. For the same compound, the growth in the assay with NCI-H522 lung is 75.2%; with A549/ATCC NSCLC it was 84%; in the assay with 786-0 renal, 91.4%; in the assay on COLO 205 colon, 103%; in the assay with DU-145 prostate, 102%; in the assay with K-562 leukemia, 86.2%. For the same compound, the growth in the assay on MALME-3M melanoma is 115%; in the assay on MDA-MB-231 breast, 102%; with RXF 393 renal, 105%; with SF-268 CNS it was 102%; with SF-295 CNS, 97.7%; with SF-539 CNS, 87.8%. Besides, the growth in the assay with UACC-257 melanoma was 88.7%; in the assay on M14 melanoma, 100%.

As for `O=C(CCl)N1CCCc2ccccc21`, the growth was 101% with NCI-H23 lung; 101% in the assay with NCI-H226 lung; 94% in the assay on NCI-H322M lung; 107% in the assay on HOP-62 NSCLC; 99.3% in the assay with NCI-H460 lung; 97.2% in the assay on HOP-92 NSCLC. Moreover, the growth in the assay with NCI-H522 lung was 96.8%; with A549/ATCC NSCLC, 109%; in the assay with 786-0 renal, 104%; with COLO 205 colon, 108%; with DU-145 prostate, 97.7%; in the assay on K-562 leukemia, 101%. The growth in the assay with MALME-3M melanoma is 98.3%; in the assay with MDA-MB-231 breast, 99.5%; in the assay with RXF 393 renal it was 89.1%; in the assay with SF-268 CNS, 94.9%; with SF-295 CNS it was 95.7%; in the assay with SF-539 CNS, 103%. Also, the figures for the growth in the assay on UACC-257 melanoma and in the assay on M14 melanoma were 107% and 93.9%, respectively.
